Sampled rows, rich in hits. Any-hit rate of the full collection: about 1.1%.
VLA-4 inh: inhibition in human VLA-4 binding assay, primary screen, VLA-4 allosteric modulator project, MLPCN library, flow cytometry, VLA-4 expressing cells | Integrin alpha-4 (Homo sapiens), P13612 | ligand binding flow cytometry | inhibition, % (about 7 µM as worked out from the volumes in the protocol) | 330,000 tested, 0.2% active | AID 2557, 2010; in the data active = inhibition above about 50%
ABCB6 inh 2: ABCB6 transporter inhibitors, primary screen, K562-ABCB6 cells, flow cytometry, MLPCN library | K562-ABCB6 porphyrin accumulation, 1 h; active compounds read low | fluorescence ratio to DMSO, % at 10 µM | 360,000 tested, 0.19% active | AID 602162, 2011;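 active = fluorescence ratio to DMSO below 75%, the collection mean minus 3 SD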;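 also: signal is porphyrin accumulated inside mitochondria; lower ratio means ABCB6 inhibition with less porphyrin fluorescence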
Granule exo inh: LAMP-1 surface exposure blockers, TALL-104 cells – cell-based, flow cytometry, MLPCN library, primary screen. AID 651702, 2012. 360,000 tested, 0.66% active. inhibition, % at 10 µM. TALL-104 LAMP-1 surface exposure; cells stimulated with thapsigargin and PMA;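 active = inhibition above about 55%, limit read from the data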
CaV13 FRET inh: Disruptors of the CACNA1D IQ motif to Ca2+-dependent inactivation inhibitor domain association, primary screening, Förster resonance energy transfer in intact living …; HEK cells, CFP/YFP FRET ICDI-IQ, plate reader, 10 min; percent FRET-ratio fall versus neutral wells; inhibition, % at 12.3 µM; 340,000 tested, 0.098% active;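 active = mean replicate inhibition of at least 30% and at least 1% of replicates passing that level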
Exocytosis CP01: inhibitors of lytic granule exocytosis, confirmation, TALL-104 cells, flow cytometry, Cherry Pick01; 1,500 tested, 11% active; inhibition, % at 10 µM; AID 651954, 2012; shares compounds with Granule exo inh; LAMP-1 externalization; stimulated with PMA plus thapsigargin; in the data active = inhibition above about 60%
Numbers stand for hits; – = inactive; · = no result given.

SMILES | VLA-4 inh | ABCB6 inh 2 | Granule exo inh | CaV13 FRET inh | Exocytosis CP01
O=C(O)c1cc(Cl)c(Cl)cc1C(=O)N(Cc1ccccc1)Cc1ccccc1 | – | – | – | – | ·
CSc1nsc(NN)n1 | · | – | – | – | ·
COc1ccc(C2CC(=O)C(c3ccc(C#N)cc3)=CN2Cc2ccccc2)cc1 (stereo not given) | · | · | · | – | ·
c1cncc(-c2ccc3ncnc(NCc4ccc5c(c4)OCO5)c3c2)c1 | – | – | – | – | ·
O=C(NNC1CC(=O)N(c2ccc(Br)cc2)C1=O)c1ccccn1 (stereo not given) | – | – | – | – | ·
CCC(C(=O)NC(C)(C)C)N(C(=O)Cn1nnc(-c2cccs2)n1)c1cnc2ccccc2c1 (stereo not given) | – | – | – | – | ·
COc1ccc(CCN2CCCC(CN(C)Cc3cc(OC)ccc3OC)C2)cc1 (stereo not given) | – | – | 71.8 | – | –
Cc1ccc(S(=O)(=O)N2CCOCC2)cc1NC(=O)CN1CCC(Cc2ccccc2)CC1 | – | – | 71.4 | – | –
CCCCOc1ccccc1NC(=O)C=C(C)C | – | – | – | – | ·
CC(C(=O)N1CCc2ccccc21)N1CCN(c2cccc(C(F)(F)F)c2)CC1 (stereo not given) | – | – | 61 | – | –
CN(C(=O)c1ccc(OC2CCN(S(=O)(=O)N(C)C)CC2)cc1)C1CCCCC1 | – | – | 64 | – | –
COCCn1c(N2CCN(c3ccc(OC)cc3)CC2)nc2c1c(=O)[nH]c(=O)n2C | – | – | – | – | ·
COc1ccccc1N(CC(=O)Nc1ccc2c(c1)OCCO2)S(=O)(=O)c1ccc(C)cc1 | – | – | 73.4 | – | –
COC(=O)C1C(=O)C2=C(CC1C)NC(C)=C(C(=O)OC1CCCC1)C2c1ccc(N(C)C)cc1 (stereo not given) | – | – | – | – | ·
C[C@H](O)[C@@H]1CN2CCc3c([nH]c4ccc(-c5ccc6c(c5)OCO6)cc34)[C@@H]2C[C@@H]1N(C)C(=O)Nc1ccc(F)cc1 | · | – | 65 | – | –
COc1ccc(CN2CCCC(CO)(Cc3ccc(F)cc3)C2)c(OC)c1OC (stereo not given) | – | – | 61 | – | –
Cc1cccc(CCNC(=O)c2cc(S(=O)(=O)N3CCCCC3)c[nH]2)c1 | – | – | – | – | ·
COc1ccccc1C(=O)Nc1cccc(SC)c1 | – | – | – | – | ·
CC(C)Oc1ccc(CN2CCCC(CO)(Cc3ccc(F)cc3)C2)cc1 (stereo not given) | – | – | – | – | ·
CCCCCCCCNCCS(=O)(=O)NCc1ccccc1 | · | – | 63 | – | –
O=C(NCC1CC1(Cl)Cl)Nc1ccc(Cl)c(Cl)c1 (stereo not given) | – | – | 90 | – | –
CCC(C)[C@H](NC(=O)NCc1ccccc1)C(=O)O (stereo not given in full) | – | – | 100 | – | –
COC(=O)C1C(c2ccccc2)C(C(=O)OCc2ccco2)C1c1ccccc1 (stereo not given) | – | – | 69 | – | –
O=C(Nc1nc(-c2ccco2)cs1)c1ccccc1 | – | – | 71 | – | –
CN(C)S(=O)(=O)c1cccc(NC(=O)c2ccc(COc3ccccc3)cc2)c1 | – | – | 58 | – | –
SMILES | VLA-4 inh | ABCB6 inh 2 | Granule exo inh | CaV13 FRET inh | Exocytosis CP01
O=C(O)c1cc(-c2ccc(Cl)cc2)n(-c2ccc(Cl)cc2)n1 | – | – | – | – | ·
CCOc1cc(C2Nc3cccc4cccc(c34)N2)ccc1O | – | – | – | · | ·
CC1CCN(c2nc(-c3ccccc3O)nc3ccccc23)CC1 | – | – | 59 | – | –
C=CCN(C(=O)Cc1cccs1)c1nc(-c2ccc(S(C)(=O)=O)cc2)cs1 | – | – | – | – | ·
COc1ccc(CN2CCC(N(CCc3ccccc3)Cc3ccccc3)CC2)c(OC)c1 | – | – | 60 | – | –
COc1ccccc1N1CC(C(=O)OCC(=O)Nc2c(C)cccc2C)CC1=O (stereo not given) | – | – | – | – | ·
Cc1ccc(C(=O)CSc2nc(C)cc(SCc3nnc(-c4ccccc4)o3)n2)cc1 | – | – | – | – | ·
CC(=O)OCCCN(C)CC/C=C1/c2ccccc2CSc2ccccc21 | – | – | 61.7 | – | –
CC(Sc1nc2cc([N+](=O)[O-])ccc2n1-c1ccc(F)cc1)C(=O)NCc1ccc2c(c1)OCO2 (stereo not given) | – | – | 88 | – | –
